PLAP activator – activators of human placental alkaline phosphatase; P05187; purified PLAP enzyme, luminescent substrate read-out; stronger effect = higher value; activation fold at 20 µM; 96,000 tested, 1.2% active; AID 696; in the data active = activation fold above about 2
Target sequence (P05187 whole entry, looked up): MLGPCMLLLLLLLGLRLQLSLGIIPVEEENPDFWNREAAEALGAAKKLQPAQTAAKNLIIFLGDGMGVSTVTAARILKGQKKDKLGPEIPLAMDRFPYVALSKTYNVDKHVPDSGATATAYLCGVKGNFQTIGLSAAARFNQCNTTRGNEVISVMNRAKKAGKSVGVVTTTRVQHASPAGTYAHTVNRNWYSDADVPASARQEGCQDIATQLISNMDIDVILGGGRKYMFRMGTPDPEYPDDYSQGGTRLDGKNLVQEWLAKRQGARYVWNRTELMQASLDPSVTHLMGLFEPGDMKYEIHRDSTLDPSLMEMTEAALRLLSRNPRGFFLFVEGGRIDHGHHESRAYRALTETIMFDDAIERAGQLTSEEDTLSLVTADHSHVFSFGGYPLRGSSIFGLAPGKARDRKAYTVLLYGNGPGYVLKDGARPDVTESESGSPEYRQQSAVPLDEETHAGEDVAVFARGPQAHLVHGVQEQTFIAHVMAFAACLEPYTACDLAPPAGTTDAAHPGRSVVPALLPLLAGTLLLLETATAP
CYP2C19 act – cytochrome P450 2C19 (human) activation; P33261; recombinant CYP2C19, luciferin-H EGE luminescence; stronger effect = higher value; 0 = fully inhibited enzyme, 1 = untreated enzyme; activation factor at 5 µM; 96,000 tested, under 10 active; AID 1025;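 active = activation factor of at least 2 at 5 µM in the primary screen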;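 note: 0 = wells with 2.5 mM tranylcypromine and 1 = vehicle-only wells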
CYP2C9 inhib – human CYP2C9 inhibition. 96,000 tested, 20% active. AID 777. P11712. CYP2C9 Supersomes, luciferin-H conversion, luminescence. inhibition, % at 5 µM;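 active = blocking of liver enzyme CYP2C9 beyond about 50% at 5 µM, limit read from the data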
CYP2C19 inh – inhibitors of human CYP2C19; inhibition, % at 5 µM; P33261; 96,000 tested, 21% active; CYP2C19 Supersomes, luciferin-H EGE luminescence, 30 min;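 active = CYP2C19 inhibition above a set limit at 5 µM in the primary screen, cut at about 50% in these data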;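 note: plate controls were negative control wells for no effect and 2.5 mM tranylcypromine positive control for full effect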
CYP2C9 activ – increases human cytochrome P450 2C9 activity. P11712. recombinant CYP2C9, luciferin-H conversion, luminescence; stronger effect = higher value; factor 1 = untreated enzyme, 0 = blocked. activation factor at 5 µM. 96,000 tested, 1.4% active. AID 1024;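 active = activation factor of 2 or more for CYP2C9 at a 5 µM dose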;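 note: 0 = sulfaphenazole-blocked wells and 1 = vehicle-only wells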
Numbers without * were called inactive. In the library only some 31% were active in any assay of this set; here they are far more common.

SMILES	PLAP activator	CYP2C19 act	CYP2C9 inhib	CYP2C19 inh	CYP2C9 activ
COC(=O)c1ccc(C)c(NC(=O)CN2C(=O)c3ccccc3S2(=O)=O)c1	0.9	0.7	83*	30	0.2
Nc1c(S(=O)(=O)c2cccs2)c2nc3ccccc3nc2n1CCc1ccccc1	1	0.4	58*	58*	0.4
Cc1ccc(C)c(-n2nnnc2SCC(=O)NCCC2=CCCCC2)c1	1.5	0.2	40	76*	0.6
CCN(CC(=O)Nc1ccccc1C(=O)OC)S(=O)(=O)c1ccccc1	1.1	0.2	24	80*	0.8
NC(=O)c1ccsc1NC(=O)c1ccc(S(=O)(=O)N2CCCCC2)cc1	0.8	0.6	60*	38	0.4
COc1ccc(CNC(=O)Nc2ccc(OC)cc2)cc1	0.9	0.4	-9	59*	1.1
O=C(C1CCN(S(=O)(=O)c2cccc3nsnc23)CC1)N1CCn2c1nc1ccccc12	1.1	0.5	-11	50	1.1
CCOc1ccc(C2C=C(c3ccc(F)cc3)Nc3ncnn32)cc1 (stereo not drawn)	1.4	0.6	59*	44	0.4
O=C(Oc1cccc(NC(=O)c2ccco2)c1)c1cccc(S(=O)(=O)N2CCCCC2)c1	1	1.2	4	-17	1
Cc1ccc(C(=O)ONc2ccc(N=O)cc2)cc1	0.8	1	93*	-4	0.1
O=C(/C=C/c1ccc(Cl)cc1Cl)n1cccn1	1.1	0.9	16	15	0.8
Cc1cc(C)cc(OCC(=O)NNC(=O)c2ccoc2C)c1	1.9	1	-88	-2	1.9
COCCOC(=O)c1c(C)nc(SCC(=O)Nc2ccc(OC)cc2)c(C#N)c1-c1ccco1	1.1	0.9	54*	8	0.5
COc1cccc(-c2noc(C(C)n3nc(C)c([N+](=O)[O-])c3C)n2)c1 (stereo not drawn)	0.9	0.7	55*	33	0.5
Cc1ccc(C(=O)C(C)OC(=O)c2cc3cc([N+](=O)[O-])ccc3oc2=O)cc1 (stereo not drawn)	1.2	0.8	88*	16	0.1
O=C(CN(Cc1ccccc1F)C(=O)c1ccco1)NCc1ccc(F)cc1	0.9	0.6	-20	37	1.2
N#Cc1c(-c2ccc3c(c2)OCO3)ccn2nc(-c3cccc(C(F)(F)F)c3)nc12	0.9	0.6	10	38	0.9
Cc1ccc(C)c(N(CC(=O)NC2CCCC2)C(=O)c2cc3cc4cc(C)ccc4nc3s2)c1	1	1.1	1	-12	1
COc1cc(Cl)c(C)cc1NC(=O)CSc1nnc(-c2ccccn2)n1Cc1ccco1	1	0.8	50*	16	0.5
COC(=O)c1cc(-c2ccccc2)sc1NC(=O)CN1C(=O)c2ccccc2C1=O	1.2	0.9	49	12	0.5
COc1ccc(S(=O)(=O)Nc2ccccc2C(=O)NCc2ccco2)cc1Br	1.5	0.7	51*	34	0.5
O=S(=O)(N/N=C/c1ccc2c(c1)OCCO2)c1ccc(Cl)cc1	1.2	0.7	71*	32	0.3
Cc1cc(NC(=O)CSc2nnnn2C)n(-c2ccccc2)n1	0.8	1.2	-10	-16	1.1
Cc1ccc(N(C(=O)C2CCCO2)C2C=CS(=O)(=O)C2)cc1Cl (stereo not drawn)	1.2	1.1	-8	-13	1.1
COC(=O)c1[nH]c2cccc(Cl)c2c1NC(=O)CN(C)C1CCCCC1	1.5	0.5	63*	48	0.4
SMILES	PLAP activator	CYP2C19 act	CYP2C9 inhib	CYP2C19 inh	CYP2C9 activ
CC1CCCN(C(=S)NCCc2ccccc2)C1 (stereo not drawn)	0.8	0.6	19	42	0.8
COc1ccc(OC)c(NC(=O)CC2C(=O)NCCN2C(=O)Nc2cccc(Cl)c2)c1 (stereo not drawn)	2*	0.6	72*	41	0.3
COc1ccccc1N1CCN(C(c2ccc(C)cc2)c2nnnn2C(C)C)CC1 (stereo not drawn)	1.4	0.3	75*	74*	0.3
CN1CC=C2C(C#N)=C(N)C(C#N)(C#N)C(c3cccc(Cl)c3Cl)C2C1 (stereo not drawn)	1.4	0.1	91*	93*	0.1
O=C(O)c1ccccc1C(=O)NNc1ccc(F)cc1	1.1	1	0	-3	1
CC(C)C1=C2OC(N)=C(C#N)C(C#N)=C2C(C)CC1 (stereo not drawn)	1	0.8	10	15	0.9
CC1CCCN(CC(=O)Nc2ccc(S(=O)(=O)NC3CCCCC3)cc2)C1 (stereo not drawn)	1.6	0.2	52*	78*	0.5
O=C(COC(=O)CC1CCCC1)Nc1cc2c(cc1Cl)C(=O)c1ccccc1C2=O	0.7	0.4	42	61*	0.6
COc1ccc(CCNC(=O)c2noc3c2CCCC3)cc1OC	1.1	0.8	-1	16	1
CCOC(=O)CCc1nc2ccccc2[nH]c1=O	1	1	-15	5	1.2
COC(=O)c1cccc(CSc2nnc(C)s2)c1	1	0.4	6	62*	0.9
COc1cc(NS(=O)(=O)c2ccc(NC(C)=O)cc2)nc(OC)n1	1.1	1.1	15	-13	0.8
CCN(CC)CCn1c(NCc2ccc(C)o2)nc2ccccc21	0.7	0.6	16	44	0.8
C=CCn1c(NC(=O)c2ccc(Br)o2)c(C(=O)OCC)sc1=S	1.2	0.7	88*	25	0.1
O=C(O)C1CC(=O)N(Cc2ccc3c(c2)OCO3)C1 (stereo not drawn)	0.9	1.2	-22	-18	1.2
CC(C(=O)Nc1ccccc1C(=O)N1CCCC1)n1nnc2ccccc21 (stereo not drawn)	1.1	0.6	5	39	1
Cc1oc2c(c1C(=O)NCCCC(=O)O)CCCC2	1	1	6	-3	0.9
Cc1ccc2oc(-c3cccc(NC(=O)C4CCCO4)c3)nc2c1 (stereo not drawn)	1.2	0.9	20	12	0.8
Cc1ccccc1Cn1ccc(-c2ccc3c(c2)OCO3)n1	0.7	0.4	50*	58*	0.5
Cc1nnc(SCc2nc(N)nc(Nc3ccccc3)n2)s1	1	0.7	30	28	0.7
CC1(C(=O)O)CCC(C(=O)Nc2ccc(S(N)(=O)=O)cc2)C1(C)C (stereo not drawn)	1.1	1.2	-18	-17	1.2
O=C(OCc1cc(=O)n2c(n1)sc1ccccc12)c1ccc2c(=O)n3c(nc2c1)CCC3	1.4	0.7	76*	29	0.2
CCOc1ccc(CN2CCNC(=O)C2CC(=O)OC)cc1 (stereo not drawn)	1.1	1.2	-12	-15	1.1
OCCNc1nc(C2CC2)nc2c1nnn2Cc1ccccc1Cl	0.9	0.2	60*	82*	0.4
CC(c1ccccc1)N1CC(C(=O)N2CCN(c3ccccc3)CC2)CC1=O (stereo not drawn)	1.3	1	-11	2	1.1
COc1ccc(Cl)c(N2CCN(CCCNC(=O)Nc3ccc(C)cc3)CC2)c1	1.5	0.5	-28	49	1.3
Cc1nn(-c2cccc(Cl)c2)c2c1C(c1ccncc1)C(C#N)=C(N)O2 (stereo not drawn)	1	0.5	62*	50*	0.4
Cc1cc(C)nc(SCCS(=O)Cc2ccc(Cl)cc2)n1 (stereo not drawn)	1.4	0.2	22	81*	0.8
COC(=O)C1=C(C)NC2=C(C(=O)CCC2)C1c1cccs1 (stereo not drawn)	0.9	0.2	76*	79*	0.2

Source: PubChem BioAssay
